Compound activity deposited in PubChem BioAssay by several laboratories.
RTF Ca sens inh = cardiac RTF calcium desensitization | P19429+P45379 | IANBD-labeled cardiac RTF, Ca2+ fluorescence | inhibition, % at 7.15 µM | hit rate 0.12% among 340,000;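 active = inhibition above the mean inhibition of all tested compounds plus 3 SD, cut at about 17% in these data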;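 note: assay run at fixed EC70 calcium of 1.6 mM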
LANA DNA inh = blocks KSHV LANA C-terminal domain binding to DNA | MBP-C-LANA/FAM-LBS DNA binding, fluorescence polarization | inhibition, % at 9 µM | hit rate 0.078% among 340,000 | AID 504423;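 active = highest replicate inhibition at or above 60% at 9 µM, even if other replicates fall short; inactive = all replicates below 60% inhibition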;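 note: 0% = neutral control wells and 100% = 4 µM acridine orange control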
E coli Lon inh = E. coli protease La inhibition | P0A9M0 | inhibition, % at 7.94 µM | AID 602123 | hit rate 0.42% among 360,000 | purified E. coli Lon protease, fluorescence polarization; in the data active = inhibition above about 13%, passing the limit was not always enough;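 note: 0% = enzyme with probe and DMSO and 100% = no enzyme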
Target sequence (P0A9M0 whole entry, looked up): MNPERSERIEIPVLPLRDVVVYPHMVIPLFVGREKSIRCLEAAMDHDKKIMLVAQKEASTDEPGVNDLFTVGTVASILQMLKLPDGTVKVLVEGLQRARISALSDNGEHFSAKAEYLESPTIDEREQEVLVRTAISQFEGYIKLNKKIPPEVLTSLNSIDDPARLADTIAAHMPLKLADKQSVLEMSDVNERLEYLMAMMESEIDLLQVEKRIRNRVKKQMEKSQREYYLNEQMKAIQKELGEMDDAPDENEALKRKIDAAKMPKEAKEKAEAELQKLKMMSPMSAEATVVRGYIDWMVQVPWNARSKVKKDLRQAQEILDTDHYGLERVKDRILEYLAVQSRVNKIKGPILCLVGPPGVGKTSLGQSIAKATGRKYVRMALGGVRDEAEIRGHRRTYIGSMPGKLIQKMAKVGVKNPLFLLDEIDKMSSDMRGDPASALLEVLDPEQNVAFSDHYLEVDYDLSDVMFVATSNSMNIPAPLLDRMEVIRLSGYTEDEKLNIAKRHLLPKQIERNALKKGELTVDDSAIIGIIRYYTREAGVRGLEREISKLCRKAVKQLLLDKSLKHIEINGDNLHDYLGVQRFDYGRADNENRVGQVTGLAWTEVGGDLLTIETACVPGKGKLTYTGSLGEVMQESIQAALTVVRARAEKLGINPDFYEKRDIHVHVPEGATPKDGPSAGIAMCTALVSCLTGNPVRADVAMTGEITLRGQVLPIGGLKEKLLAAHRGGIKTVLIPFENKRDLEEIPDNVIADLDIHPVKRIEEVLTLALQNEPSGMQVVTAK
RTF Ca sens act = cardiac RTF calcium sensitization; P19429+P45379; IANBD-labeled TnC RTF fluorescence at EC20 calcium; 0% EC20 calcium, 100% full calcium; activation, % at 7.2 µM; hit rate 0.24% among 340,000;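 active = activation above the mean over all tested compounds plus 3 SD, cut at about 30% in these data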;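 note: rise in fluorescence read as greater calcium sensitivity of cardiac thin filaments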
Keap1-Nrf2 PPI = inhibitors of human Keap1-Nrf2 protein-protein interaction; Q14145; Keap1 Kelch-Nrf2 peptide fluorescence polarization, 1536-well; hit rate 0.15% among 340,000; inhibition, % at 9.4 µM; in the data active = inhibition above about 12%;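 note: human Keap1 Kelch domain with fluorescein labeled Nrf2 9mer peptide probe; 0% = neutral control wells and 100% = peptide positive control; higher means more block of Keap1 binding to Nrf2 peptide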
E coli Lon conf = confirmation of E. coli Lon protease inhibitors. inhibition, % at 7.94 µM. AID 602230. shares compounds with E coli Lon inh. hit rate 31% among 1,400. purified E. coli Lon, fluorescence polarization; in the data active = inhibition above about 16%;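 note: 0% = enzyme with probe and DMSO and 100% = no enzyme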
An asterisk follows results filed as active; . = no result given; ! = repeats disagree. A selection: hits, their analogues and other compounds. The true share with any hit is near 0.82%.

SMILES | RTF Ca sens inh | LANA DNA inh | E coli Lon inh | RTF Ca sens act | Keap1-Nrf2 PPI | E coli Lon conf
CCOC(=O)CCC(=O)NCc1ccc2c(c1)cc(C)n2C | -27 | 1 | 39* | 16 | -1 | -4
Nc1c(C(=O)N/N=C/c2cccnc2)oc2nc(-c3ccco3)cc(-c3ccco3)c12 | . | . | 56* | . | . | -152
CCCC(=O)NC(c1ccc(OC)c(OC)c1)c1cc(Cl)c2cccnc2c1O (stereo not given) | -6 | -2 | 17* | 2 | -1 | 48*
Cc1nn(-c2ccccc2)c(N2CCCC2)c1/C=N/NC(=O)c1ccccc1O | -11 | -1 | -3 | 2 | -1 | .
Cc1ccc(N2C=Nc3ccc(C)c4nc(C)cc2c34)cc1 | 0 | 1 | 18* | -1 | 1 | -1
COc1ccc(NC(=S)N=Nc2c(O)[nH]c3ccccc23)cc1 | -3 | 0 | 13 | -3 | -3 | .
O=[N+]([O-])c1ccc(N2CCN(Cc3ccccc3)CC2)c2c1no[n+]2[O-] | . | . | 32* | . | . | 5
CCCCSc1nc(N)nc2c1ncn2C1OC(CO)C(O)C1O (stereo not given) | . | . | -4 | . | . | .
CC(C)[C@H](N[C@@H](C)c1ccccc1)c1c(O)ccc2ccccc12 | 1 | -2 | -8 | -6 | -1 | .
COCCn1c(N)c(N(Cc2ccccc2)C(=O)C2=COCCO2)c(=O)[nH]c1=O | -9 | 0 | 29* | -3 | 1 | 6
O=c1oc2ccc3ccccc3c2cc1-c1nnc(-c2ccccc2)o1 | -7 | 1 | -4 | -6 | 3 | .
Cn1c(NC2CCCCC2)cc(=O)n(C)c1=O | -14 | -1 | 27* | -7 | -3 | -8
N#Cc1c(N2CCCC2)nc(N)c2c(N)nc(N3CCCC3)cc12 | 4 | 4 | 51* | 7 | -4 | 0
Cc1cc2cc(CNC(=O)c3ccc(S(=O)(=O)N4CCCC4)cc3)ccc2n1C | -5 | 0 | 23* | 4 | -4 | 6
O=C(C1CCN(S(=O)(=O)c2ccc(Cl)cc2)CC1)N1CCC1 | 1 | . | -9 | 3 | . | .
CC(C)CCCNc1nc(N2CCOCC2)nc(N2CCOCC2)n1 | -6 | 1 | 84* | 4 | -2 | 2
Cn1ccc2c(N3CCCC3)cc3c(c21)C1CCC3O1 (stereo not given) | . | . | 30* | . | . | 2
Cc1nc(N2CCOCC2)sc1C=O | -12 | -2 | 20* | 4 | 0 | -6
O=C(C1CCN(S(=O)(=O)c2c(Cl)cccc2Cl)CC1)N1CCCCCCC1 | -10 | 0 | 18* | 0 | 5 | -4
CCc1ccc(NC(=O)c2cccc(NC3=NC4CS(=O)(=O)CC4S3)c2)cc1 (stereo not given) | -3 | -2 | 24* | -2 | 0 | 0
CSc1ncc(C(=O)Nc2cc(C)ccc2C)c(C)n1 | -13 | -3 | -7 | 4 | -2 | .
CCOC(=O)/C(=C/c1ccc(OC(=O)c2ccncc2)cc1)C(C)=O | -6 | -2 | 1 | -2 | 0 | .
COCCCNC(=O)c1ccc(S(=O)(=O)c2ccc(Cl)cc2)c(NC(C)=O)c1 | -8 | 0 | 1 | 13 | 1 | .
C[C@H]1CN([C@@H](C)CO)C(=O)CCCn2nncc2CO[C@H]1CN(C)S(=O)(=O)c1cccc(F)c1 | . | . | 13* | . | . | -14
Cc1ccccc1C(=O)N[C@H](C(=O)OCC(=O)NC1CC1)C(C)C | 3 | 0 | 1 | 2 | -8 | .
SMILES | RTF Ca sens inh | LANA DNA inh | E coli Lon inh | RTF Ca sens act | Keap1-Nrf2 PPI | E coli Lon conf
CC(O)(c1ccc(Cl)cc1)C(c1ccccc1)c1ccccn1 (stereo not given) | -3 | 1 | -7 | -1 | -3 | .
CCC/C(=N/NC(=O)c1nnn(-c2nonc2N)c1CN1CCCCC1)c1ccccc1 | -8 | -3 | 13* | 3 | -6 | -15
O=C(O)c1ccc2c(c1)C1C=CCC1C(c1cc3c(cc1Br)OCO3)N2 (stereo not given) | -18 | 5 | 1 | 3 | -3 | .
c1ccc(Nc2ccccc2Nc2ccccn2)nc1 | -4 | 3 | 33* | 6 | -3 | 2
CC1CCc2nc(NC(=O)C3COc4ccccc4O3)sc2C1 (stereo not given) | -4 | 2 | 34* | 2 | -6 | 0
COCCN(C(=O)c1ccc(C)o1)c1c(N)n(CC(C)C)c(=O)[nH]c1=O | -5 | 0 | -7 | 0 | -4 | .
CS(=O)(=O)c1ccc(Cl)c(NC(=O)CSc2nnc3n2CCCCC3)c1 | . | . | 11 | . | . | .
c1ccc(C2=Nc3cccnc3C(c3ccccc3)=NN2)cc1 | -5 | -1 | 1 | -2 | -1 | .
COc1ccc(N2C(=O)CS(=O)C(c3ccccc3)C2=O)cc1 (stereo not given) | -2 | 0 | 24* | -3 | -44 | 31*
Cc1ccc(C(=O)N[C@H](C(=O)NC2CCCCCCC2)C(C)C)cc1 | -3 | 1 | 0 | -2 | -2 | .
CC(=O)c1ccc(N2CCN(CC(=O)NC(=O)NCc3ccccc3)CC2)cc1 | 3 | -1 | -13 | 5 | 4 | .
O=C(C[n+]1ccc2ccccc2c1)c1ccc2ccc3ccccc3c2c1 | . | . | -2 | . | . | .
CN1Cc2c(N3CCOCC3)nc(SCc3ccccc3)c(C#N)c2CC1(C)C | -16 | 2 | 45* | 10 | 1 | -5
O=[N+]([O-])c1ccc(NS(=O)(=O)N2CCOCC2)cc1 | -6 | 0 | -4 | 3 | 1 | .
Cc1ccccc1NC(=O)COC(=O)c1ccc(S(=O)(=O)N2CCCC2)cc1 | 6 | 0 | -5 | -1 | -3 | .
O=C(Nc1nc2ccccc2s1)c1cccc(S(=O)(=O)N2CCc3ccccc32)c1 | -2 | 2 | -12 | 4 | 2 | .
O=C(c1ccc2c(c1)CCN2S(=O)(=O)c1ccccc1)N1CCN(c2ccccc2)CC1 | -6 | -1 | -15 | 4 | 3 | .
COc1ccc(/C=C(\C#N)C(=O)NCc2ccccc2)cc1 | -5 | -1 | 3 | 1 | 0 | .
C[C@H](CO)N1C[C@H](C)[C@H](CN(C)S(=O)(=O)c2ccc(Cl)cc2)OCc2cnnn2CCCC1=O | . | . | 1 | . | . | .
CCCNC(=O)C1(C)CCCN(C(=O)c2ccccc2OC)C1 (stereo not given) | . | . | 1 | . | . | .
COc1ccccc1CCNC(=O)C(=O)NCC1OCCN1S(=O)(=O)c1ccc(Cl)cc1 (stereo not given) | 2 | 1 | 16* | 4 | 0 | -5
O=C(NCC1CCCN1S(=O)(=O)c1ccccc1)c1cccc(Cl)c1 (stereo not given) | -5 | 3 | -16 | -4 | -5 | .
COc1cccc(F)c1C(=O)NC(=O)Nc1ccc2nc(C)oc2c1 | -75 | 22 | 110* | 45* | 3 | -9
